# Most compounds without a hit are left out; they make up all but 2.6% or so of the library.
# TWEAK-Fn14 inh: TWEAK-Fn14 signaling inhibition. inhibition, % at 10 µM. 360,000 compounds, 2% hits. TWEAK-stimulated Fn14 reporter cells, luciferase luminescence, 8 h. AID 1159606; in the data active = inhibition above about 50%
# CF NFkB inh: blocks PAF-induced NF-kB reporter in cystic fibrosis cells; KKLEB NF-kB-GFP reporter, GFP fluorescence overnight; AID 588850; inhibition, % at 5 µM; 360,000 compounds, 0.86% hits;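 active = at least 50% inhibition at 5 µM, scaled per plate between neutral and stimulator controls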;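 note: PAF is a Pseudomonas aeruginosa culture filtrate used as stimulus; plate controls were PAF-stimulated DMSO wells for no effect and unstimulated DMSO wells for full effect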
# EWS-Fli inh: blocks EWS/Fli oncoprotein-driven transcription; AID 651661; 350,000 compounds, 0.67% hits; A673 NR0B1-luciferase reporter, viability-normalised; inhibition, % at 12.6 µM;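 active = mean inhibition of at least 50% after viability correction, with every replicate also passing that limit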;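 note: firefly luciferase signal divided by Alamar Blue viability fluorescence both relative to DMSO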
# LGR2 inh: Drosophila LGR2 receptor signaling inhibition. HEK293 LGR2, CRE-luciferase, bursicon-stimulated, 4 h. inhibition, % at 9.99 µM. 380,000 compounds, 0.35% hits. AID 720647;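 active = drop in luminescence signal, shown as inhibition above about 50% in the replicate tests, limit read from the data, passing the limit was not always enough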;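 note: agonist challenge used bursicon conditioned medium at about half maximal strength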
# TROY NFkB inh: inhibitors of TROY-dependent NF-kB signaling. 360,000 compounds, 0.98% hits. AID 1347056. inhibition, % at 10 µM. Q293 LMP1-TROYcd NF-kB luciferase reporter, 4 h;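 active = compounds whose plate-normalised and pattern-corrected inhibition of the luciferase reporter signal at the single screening dose is 50% or more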
# KKLEB cytotox: counter-screen for CF NF-kB inhibitors: cytotoxicity; KKLEB CF airway cells viability, ATPlite luminescence, overnight; hits give low values; cells stimulated with P. aeruginosa culture filtrate; activity change (cytotoxicity), % at 5 µM; 360,000 compounds, 0.36% hits; AID 602141;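 active = corrected activity change at or below -50% at 5 µM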
# * marks the source's active call; other numbers are inactive results; nt = not tested or not shown.
SMILES,TWEAK-Fn14 inh,CF NFkB inh,EWS-Fli inh,LGR2 inh,TROY NFkB inh,KKLEB cytotox
Cc1ccccc1NC(=O)c1c(C)cc(=O)oc1C,7.1,3.7,-6.7,12.1,-15.2,-1.1
C=CCOc1ccc(CN(C)CC(O)COc2ccc(CCC(C)=O)cc2)cc1 (stereo not given),55.1*,-3.1,23.0,5.1,6.2,3.0
Nc1c(Cl)cnn(-c2ccccc2)c1=O,13.9,0.3,-2.5,4.0,-6.2,4.2
CCOC(=O)N1CCN(c2cc(N3CCOCC3)c(F)cc2[N+](=O)[O-])CC1,50.7*,-6.9,6.3,-2.9,6.2,-0.2
CCOc1cc(/C=C2\CCC/C(=C\c3cc(Cl)c(O)c(OCC)c3)C2=O)cc(Cl)c1O,76.6*,51.7*,nt,nt,61.5*,-50.3*
CCCCCCCCCC[n+]1cccc2c3ccccc3ccc21,73.0*,49.3,40.1,75.8*,51.2*,-50.2*
Cc1ccc(C(=O)CSc2nnnn2C(C)C)c(C)c1,89.6*,4.2,nt,nt,53.3*,-9.4
CCCOc1ccc(/C(CC)=N/NC(=O)C2(C)CC2(Br)Br)cc1 (stereo not given),-13.2,34.2,nt,-3.9,3.3,-51.6*
CC(=O)OCC=C1CCC2C3CCC4=CC(=O)CCC4(C)C3C(O)CC12C (stereo not given),-16.9,10.1,8.0,nt,16.6,-10.1
CCCC(=O)Nc1ccc2c(c1)OC[C@H](C)N(Cc1ccccc1)C[C@@H](C)[C@@H](OC)CN(C)C2=O,nt,nt,-9.4,-0.2,nt,nt
CN=c1sc2c(n1C)C(=O)c1ccccc1C2=O,89.2*,82.5*,-2.4,-4.8,48.0,-67.2*
C[C@@H]1CN([C@H](C)CO)C(=O)c2cc(NC(=O)Nc3cccc4ccccc34)ccc2O[C@@H]1CN(C)CC1CCCCC1,nt,nt,70.3*,10.2,nt,nt
CCCCn1c(NC(=O)c2ccccc2Cl)c(C#N)c2nc3ccccc3nc21,-32.2,31.7,nt,nt,75.7*,-39.9
COc1cc(CCC(=O)Nc2ccc(C)c(S(=O)(=O)N3CCCCCC3)c2)cc(OC)c1OC,51.3*,-6.0,13.2,6.7,33.8,-7.2
O=[N+]([O-])c1cccc(C=NNc2ccc3ccccc3n2)c1O,97.3*,-11.2,27.7,81.3*,75.4*,-15.5
CC(C)C(=O)Nc1cccc(COc2ccc(CN(Cc3ccccc3)C(=O)OC(C)(C)C)cc2)c1,70.2*,21.3,24.6,19.4,21.7,-12.4
CN1C(=O)c2cc(NC(=O)c3cscn3)ccc2OC[C@H]2O[C@H](CC(=O)N3CCCCC3)CC[C@H]21,nt,nt,-3.1,-24.3,nt,nt
Cc1nc(N2CCN(c3ccccn3)CC2)c2c(C)c(C(=O)Nc3c(F)cc(F)cc3Br)sc2n1,64.8*,22.5,nt,10.7,28.2,-25.4
Cc1ccc(NC(=O)c2csc(-c3ccccc3)c2C)cc1,81.0*,7.4,nt,nt,74.5*,-53.9*
O=C(CCCn1c(=S)[nH]c2ccsc2c1=O)Nc1ccc2c(c1)OCCO2,88.7*,-0.4,40.1,3.6,82.1*,-7.9
COc1ccc2oc(C(=O)Nc3nnc(C)s3)c(C)c2c1,67.7*,-58.9,38.6,-23.0,11.8,-26.0
CCCCC(=O)Nc1cccc(-c2csc(-c3ccccc3)n2)c1,6.2,-3.8,-14.1,12.6,-4.5,9.2
COc1ccc(NS(=O)(=O)c2cccc(NC(=O)c3ccc(Cl)nc3)c2)cc1,70.4*,3.1,11.4,19.7,26.6,-39.7
COc1ccc(NC(=O)N(C)C[C@@H]2OCCCC[C@@H](C)Oc3ccc(NC(=O)Cc4ccccc4)cc3C(=O)N([C@@H](C)CO)C[C@H]2C)cc1,nt,nt,-11.9,18.5,nt,nt
O=C(C1CCCC1)N1CCCCN2[C@H](CO)[C@H](c3ccc(C#CC4(O)CCCC4)cc3)[C@@H]2C1,nt,nt,1.7,nt,nt,nt
SMILES,TWEAK-Fn14 inh,CF NFkB inh,EWS-Fli inh,LGR2 inh,TROY NFkB inh,KKLEB cytotox
COc1ccc(CNC(=O)c2cccc3c(-c4cccnc4)coc23)cc1OC,64.0*,13.5,17.5,-2.7,50.1*,-7.1
CO[C@@H](CN(C)C(=O)c1cc(Cl)cc(Cl)c1)[C@H](C)CN(C(=O)Nc1ccc(F)cc1)[C@@H](C)CO,nt,nt,-0.7,12.8,nt,nt
Cc1ccc2c(c1)Oc1ccc(NC(=O)CCl)cc1C(=O)N2,46.0,87.1*,nt,7.6,-14.0,-73.1*
Cc1noc(C)c1S(=O)(=O)N(C)C[C@H]1OCCCC[C@@H](C)Oc2ccc(NC(=O)Cc3ccccc3)cc2C(=O)N([C@H](C)CO)C[C@@H]1C,nt,nt,-21.4,3.2,nt,nt
C[C@H]1CN([C@@H](C)CO)C(=O)c2c(c3ccccc3n2C)-c2ccccc2CO[C@@H]1CN(C)C(=O)CCC(F)(F)F,nt,nt,24.3,6.6,nt,nt
COc1ccc(S(=O)(=O)N(C)C[C@H]2Oc3ncc(-c4ccncc4)cc3C(=O)N([C@H](C)CO)C[C@H]2C)cc1,nt,nt,-2.1,-1.6,nt,nt
C[C@H]1CN([C@@H](C)CO)C(=O)c2cc(NC(=O)Cc3ccccc3)ccc2O[C@H]1CN(C)Cc1ccc(Cl)c(Cl)c1,nt,nt,7.3,5.1,nt,nt
Nc1ccc(-c2cnc(-c3ccc(N)cc3)nc2)cc1,66.6*,-32.4,nt,nt,-4.3,1.0
COc1cccc2cc(-c3nnc(-c4ccccc4)o3)c(=O)oc12,73.5*,-12.0,15.8,11.4,70.3*,-5.2
Cc1ccc(Cl)cc1NC(=O)CC(O)(C(F)(F)F)C(F)(F)F,31.0,17.2,nt,nt,53.5*,-18.6
C[C@H]1CN([C@@H](C)CO)C(=O)c2cccc(NC(=O)c3cnccn3)c2O[C@H]1CN(C)S(=O)(=O)c1ccc(F)cc1,nt,nt,1.2,1.0,nt,nt
COc1cc(OC)c(N(C)S(=O)(=O)c2cccc(C(=O)OCC(=O)c3c[nH]c4ccccc34)c2)cc1Cl,96.1*,15.4,nt,22.1,44.8,-23.4
COC(=O)C1=C(C)N(Cc2ccccc2)C(=NCc2cccc(Cl)c2)N[C@H]1c1cccc(F)c1,-20.3,60.0*,nt,nt,7.2,-53.1*
CCCn1nnc(NC(=O)/C=C/c2ccccc2)n1,7.1,-21.9,-14.0,-3.4,-10.6,-0.8
C[C@@H]1CCCCO[C@@H](CN(C)C(=O)Nc2ccc(F)cc2)[C@@H](C)CN([C@H](C)CO)C(=O)c2cc(NC(=O)C3CCCCC3)ccc2O1,nt,nt,7.5,4.0,nt,nt
CCN(CC)c1ccc2c(Cl)c(Br)c(=O)oc2c1,85.4*,37.2,nt,nt,42.5,-11.8
Cc1ccc(S(=O)(=O)Nc2ccc3c(c2)C(=O)N([C@@H](C)CO)C[C@H](C)[C@@H](CN(C)C(=O)CCC(F)(F)F)OCCCC[C@H](C)O3)cc1,nt,nt,-9.0,-0.6,nt,nt
COc1ccc(S(=O)(=O)Nc2ccc3c(c2)CC(=O)N([C@@H](C)CO)C[C@H](C)[C@@H](CN(C)Cc2ccc(C(F)(F)F)cc2)O3)cc1,nt,nt,4.0,13.4,nt,nt
COCC(=O)Nc1ccc2c(c1)C(=O)N(C)C[C@H](OC)[C@H](C)CN(C(=O)c1ccccc1)[C@@H](C)CO2,nt,nt,2.9,-4.6,nt,nt
CN(C)C(=O)c1cccc(-c2ccccc2[C@H]2[C@H](C#N)N(C(=O)C3CCCCC3)[C@H]2CO)c1,nt,nt,6.5,-19.3,nt,nt
